A selection: hits, their analogues and other compounds. The true share with any hit is near 6.7%.
Tcruzi prolif: inhibitors of T. cruzi proliferation; T. cruzi beta-gal in NIH3T3, GalScreen luminescence, 90 h; inhibition, % at 8.34 µM; 77,000 tested, 5.9% active;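 active = mean inhibition above about 93%, with at least 55% of replicates each passing it, limit read from the data, passing the limit was not always enough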
C diff growth: C. difficile growth inhibition. growth activity, negative = inhibition, % at 16 µg/mL (by protocol). 86,000 tested, 0.25% active. AID 1259249. Clostridium difficile clinical isolate growth, OD600, 24 h; hits give low values;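 active = mean growth activity at or below -80% and every replicate also at or below -80%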;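 note: 0% = DMSO wells and -100% = levofloxacin 16 µg/mL wells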
Pf Dd2 growth: blocks growth of Plasmodium falciparum Dd2 parasites; 94,000 tested, 2.3% active; activity change, % at 10 µM; P. falciparum Dd2 growth, SYBR Green, 72 h; hits give low values; AID 1159554; in the data active = activity change below about -80%
Starred values were filed as active, the others as inactive; ! = not confirmed by another sample.

What do the screens show for `O=C(NCC[C@@H]1CC[C@@H](NC(=O)C2CCC2)[C@@H](CO)O1)c1cnccn1`?
Tcruzi prolif: -76.1; C diff growth: -0.3; Pf Dd2 growth: 15.3

Results for C[C@H](CO)N1C[C@H](C)[C@@H](CN(C)C)OCCCC[C@H](C)Oc2ccc(NS(C)(=O)=O)cc2C1=O ?
Tcruzi prolif: -8.5; C diff growth: -0.8; Pf Dd2 growth: 34.7

Results for O=C(Nc1ccccc1F)N1CCCCN2[C@@H](CO)[C@@H](c3ccc(/C=C/c4ccccc4)cc3)[C@@H]2C1 ?
Tcruzi prolif: 69.7; C diff growth: -96.0*; Pf Dd2 growth: -58.2

How did COc1ccc2c3c([nH]c2c1)[C@@H](CO)N(C(=O)Nc1ccc(F)cc1)CC31CN(Cc2cc(F)ccc2F)C1 do in these assays?
C diff growth: 56.3; Pf Dd2 growth: -87.4*

How did O=C(c1cccc(F)c1)N1CC[C@H]2[C@H](CO)Nc3ccc(C#Cc4cccc(F)c4)cc3[C@H]21 do in these assays?
C diff growth: 13.7; Pf Dd2 growth: -83.7*

How did CC(C)NC(=O)N(C)C[C@H]1Oc2ncc(C#Cc3ccccc3F)cc2C(=O)N([C@@H](C)CO)C[C@@H]1C do in these assays?
Tcruzi prolif: 88.8; C diff growth: -10.0; Pf Dd2 growth: -82.1*

How did C[C@@H]1CCCCO[C@H](CN(C)S(=O)(=O)c2ccc(F)cc2)[C@@H](C)CN([C@@H](C)CO)C(=O)c2cc(NC(=O)C3CCCCC3)ccc2O1 do in these assays?
Tcruzi prolif: 74.6; C diff growth: 0.7; Pf Dd2 growth: -74.6

What do the screens show for `Cc1ccc(S(=O)(=O)Nc2ccc3c(c2)C(=O)N([C@H](C)CO)C[C@@H](C)[C@@H](CN(C)C(=O)CCCN(C)C)OCCCC[C@H](C)O3)cc1`?
Tcruzi prolif: -11.8; Pf Dd2 growth: 3.0

Results for COc1ccc(NC(=O)Nc2ccc3c(c2)C(=O)N([C@H](C)CO)C[C@H](C)[C@H](CN(C)S(=O)(=O)c2cccs2)OCCCC[C@@H](C)O3)cc1 ?
Tcruzi prolif: -21.5; C diff growth: 6.1; Pf Dd2 growth: -57.8

Results for COc1ccccc1S(=O)(=O)N[C@@H]1CC[C@@H](CCNC(=O)C2CC2)O[C@H]1CO ?
C diff growth: 4.0; Pf Dd2 growth: 14.7

Results for C[C@@H]1CCCCO[C@@H](CN(C)C(=O)Nc2ccccc2)[C@@H](C)CN([C@H](C)CO)C(=O)c2cc(NC(=O)Nc3ccc4c(c3)OCO4)ccc2O1 ?
Tcruzi prolif: 19.2; C diff growth: 0.3; Pf Dd2 growth: 77.9

How did COc1ccc2c3c(n(C)c2c1)[C@H](CO)NCC31CCN(Cc2ccc(-c3ccccn3)cc2)CC1 do in these assays?
C diff growth: -7.2; Pf Dd2 growth: -88.2*

How did CC(C)NC(=O)N(C)C[C@H]1OCCCC[C@@H](C)Oc2ccc(NS(=O)(=O)c3ccc(F)cc3)cc2C(=O)N([C@H](C)CO)C[C@@H]1C do in these assays?
Tcruzi prolif: 34.2; C diff growth: -8.4

How did C[C@@H]1CCCCO[C@@H](CN(C)Cc2ccncc2)[C@H](C)CN([C@@H](C)CO)C(=O)c2cc(NC(=O)Nc3cccc4ccccc34)ccc2O1 do in these assays?
Tcruzi prolif: 105.9; C diff growth: 8.7; Pf Dd2 growth: 23.9

Results for CC(C)NC(=O)N(C)C[C@@H]1OCCCC[C@@H](C)Oc2ccc(NC(=O)C3CCCCC3)cc2C(=O)N([C@@H](C)CO)C[C@H]1C ?
Tcruzi prolif: 35.1; C diff growth: -2.3; Pf Dd2 growth: -8.3

What do the screens show for `CN(C)CC(=O)N1CC[C@H]2[C@@H]1c1cc(-c3ccccc3F)ccc1N(C)[C@H]2CO`?
Tcruzi prolif: 23.1; C diff growth: -1.1; Pf Dd2 growth: 21.7

Results for CCCN(C)C[C@H]1Oc2cc(C#Cc3cccnc3)ccc2S(=O)(=O)N([C@H](C)CO)C[C@H]1C ?
Tcruzi prolif: 40.9; C diff growth: -4.3; Pf Dd2 growth: -88.9*

How did CN1CCN(C(=O)C[C@@H]2C[C@@H]3c4cc(NC(=O)NC5CCCC5)ccc4O[C@@H]3[C@@H](CO)O2)CC1 do in these assays?
Tcruzi prolif: 30.8; C diff growth: -7.8; Pf Dd2 growth: 2.5

How did COc1ccc2c3c([nH]c2c1)[C@H](CO)NCC31CCN(S(=O)(=O)c2ccccc2)CC1 do in these assays?
C diff growth: 0.9; Pf Dd2 growth: -76.8

Results for C[C@@H]1CCCCO[C@H](CN(C)S(=O)(=O)c2ccc(Cl)cc2)[C@@H](C)CN([C@@H](C)CO)C(=O)c2cc(NC(=O)c3ccccc3)ccc2O1 ?
Tcruzi prolif: 103.4; C diff growth: 5.9; Pf Dd2 growth: -82.6*

Results for C[C@@H]1CCCCO[C@H](CN(C)Cc2ccc(C(=O)O)cc2)[C@H](C)CN([C@H](C)CO)C(=O)c2cc(NC(=O)NC3CCCCC3)ccc2O1 ?
Tcruzi prolif: -5.4; C diff growth: -1.0; Pf Dd2 growth: -50.0

Results for COc1ccc(NC(=O)N(C)C[C@@H]2Oc3ccc(NC(=O)CCC(F)(F)F)cc3CC(=O)N([C@H](C)CO)C[C@H]2C)cc1 ?
Tcruzi prolif: -4.3; C diff growth: -1.3; Pf Dd2 growth: -1.1

How did CN1c2ccc(-c3cccc(F)c3)cc2[C@H]2[C@H](CCN2C(=O)c2ccncc2)[C@H]1CO do in these assays?
Tcruzi prolif: 63.8; C diff growth: -3.4; Pf Dd2 growth: 21.3

Results for O=C(N[C@@H]1CC[C@@H](CCn2cc(-c3ccccc3)nn2)O[C@@H]1CO)c1ccccc1F ?
Tcruzi prolif: 14.9; C diff growth: -3.1; Pf Dd2 growth: -42.1

How did COc1ccc2c3c([nH]c2c1)[C@H](CO)N(C(=O)Nc1ccc(F)cc1)CC31CCN(Cc2cc(-c3ccccc3)on2)CC1 do in these assays?
C diff growth: 3.6; Pf Dd2 growth: -87.1*

Results for COc1cccc(NC(=O)N(C)C[C@@H]2Oc3cc(C#Cc4ccncc4)ccc3S(=O)(=O)N([C@H](C)CO)C[C@@H]2C)c1 ?
Tcruzi prolif: 68.3; C diff growth: -1.7; Pf Dd2 growth: inconclusive

What do the screens show for `COc1ccc(-c2cnc3c(c2)C(=O)N([C@H](C)CO)C[C@@H](C)[C@@H](CN(C)S(=O)(=O)c2ccc(OC)cc2)O3)cc1`?
Tcruzi prolif: 69.4; Pf Dd2 growth: -20.5

How did COc1ccc(-c2ccc3c(c2)[C@H]2[C@H](CCN2S(=O)(=O)c2ccccc2C)[C@H](CO)N3C)cc1 do in these assays?
Tcruzi prolif: 34.9; C diff growth: 0.1; Pf Dd2 growth: -54.2

What do the screens show for `C[C@H](CO)N1C[C@H](C)[C@H](CN(C)Cc2ccc(C(F)(F)F)cc2)OCCCC[C@H](C)Oc2ccc(NC(=O)Nc3ccccc3)cc2C1=O`?
Tcruzi prolif: 66.4; C diff growth: 3.3; Pf Dd2 growth: 35.5

Results for CCCNC(=O)[C@H]1[C@H](CO)[C@H]2Cn3c(ccc(-c4cccc(OC)c4)c3=O)[C@@H]1N2CCC ?
Tcruzi prolif: 79.1; C diff growth: 1.0; Pf Dd2 growth: 0.2

Results for O=C(Nc1ccc(F)cc1)N1CC(=O)N2[C@H](C1)[C@@H](c1ccc(C#CC3CC3)cc1)[C@@H]2CO ?
C diff growth: -8.5; Pf Dd2 growth: -2.2

Results for O=C(C[C@H]1CC[C@H]2[C@@H](COC[C@H](O)CN2C(=O)Nc2cc(Cl)cc(Cl)c2)O1)N1CCOCC1 ?
Tcruzi prolif: 16.7; C diff growth: -96.0*!

Compound activity as filed in PubChem.
